# HT1080NT lethal: kills 2HG-producing HT-1080-NT fibrosarcoma cells | HT-1080-NT fibrosarcoma viability, CellTiter-Glo ATP luminescence, 48 h | Potency, µM (highest dose often 46.1 µM), usual class: cytotoxic | 360,000 compounds, 1.6% hits;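 also: NT is the 2HG producing partner of a matched IDH1 knockdown line; nearly all actives have a fitted effect of over 55% in size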
#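 Compounds were tested in concentration-response format on HT-1080-NT cells for 48 hours at 37 degrees C. Cell viability came from CellTiter-Glo luminescence; curves were classified by r2, response magnitude and activity.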
# HT1080 IDH1KD tx: HT-1080 IDH1 knockdown cell toxicity (counter line); Potency, µM (series often up to 46.1 µM), usual class: cytotoxic; 360,000 compounds, 2% hits; HT-1080 IDH1 knockdown viability, ATP luminescence, 48 h; AID 686971
#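 Cytotoxicity counter-line: IDH1KD HT-1080, 48 h, CellTiter-Glo. Curves classed by r2, magnitude and activity.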
# TDP1 cell noCPT: qHTS for Inhibitors of human tyrosyl-DNA phosphodiesterase 1 (TDP1): qHTS in cells in absence of CPT. 420,000 compounds, 15% hits. DT40 Tdp1-/- hTDP1 cells, no CPT, ATP luminescence, 48 h. Potency, µM (titrated, usually from 46.2 µM), actives largely listed as inhibitors. AID 686978, 2013; also: nearly all actives have a fitted effect of over 55% in size
#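 Compound effects on proliferation are scored in DT40 Tdp1-/-;hTDP1 cells in the absence of CPT. ATP levels (CellTiter-Glo luminescence) are recorded after a ≥48 hr, 37 °C incubation.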
# KB-3-1 tox: KB-3-1 parental cell cytotoxicity. Potency, µM (titrated, usually from 46.1 µM), usual class: cytotoxic. KB-3-1 viability, CellTiter-Glo ATP luminescence, 72 h. 400,000 compounds, 1.4% hits; also: nearly all actives have a fitted effect of over 60% in size
#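 Screening of KB-3-1 cells (DMEM, 10% FBS, phenol-red free) ran from lowest to highest compound concentration; after 72 h at 37 °C viability was read luminescently and curves fitted.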
# TDP1 cell CPT: DT40-hTDP1 cell growth loss with CPT; chicken DT40 Tdp1-/-;hTDP1 cells + 20 nM CPT, ATP luminescence, 48 h; Potency, µM (series often up to 46.2 µM), usual class: inhibitors; 420,000 compounds, 12% hits; AID 686979; also: nearly all actives have a fitted effect of over 55% in size
#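 Chicken DT40 Tdp1-/- cells complemented with human TDP1, 400 cells/well, exposed to compounds plus 20 nM camptothecin for at least 48 h at 37 C; viability read as ATP content by CellTiter-Glo luminescence.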
# KB-V1 cytotox: KB-V1 MDR subline cytotoxicity | Potency, µM (doses to about 46.1 µM), actives largely listed as cytotoxic | KB-V1 MDR cells viability, CellTiter-Glo, 72 h | AID 1347076 | 400,000 compounds, 3.4% hits; also: nearly all actives have a fitted effect of over 60% in size
#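 KB-V1 cells (P-gp-expressing MDR subline of KB-3-1) in phenol-red-free DMEM with 10% FBS were exposed to library compounds over a concentration series for 72 h at 37 degrees C. Viability read by CellTiter-Glo luminescence; concentration-effect curves fitted after normalization.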
# Hits are given with their value; i = inactive; ? = inconclusive; nt = no result given; ! = a repeat was not active; [ ] = dose if it differs, or a comment. An excerpt weighted towards active compounds, which were near 19% of everything screened. Calls follow the shape of the dose curve; as a rule, active = well fitted curve in the direction sought with a large enough effect; inconclusive = small, poorly fitted or top-dose-only effect, or another doubt; inactive = no such curve, though single readings can be large; an effect the other way counts as inactive or inconclusive.
SMILES,HT1080NT lethal,HT1080 IDH1KD tx,TDP1 cell noCPT,KB-3-1 tox,TDP1 cell CPT,KB-V1 cytotox
O=C1C2C3C=CC([C@@H]2C(=O)N1Cc1cccnc1)C31CC1 (some centres not stated),i,i,i,i,i,i
O=C(O)CN1C(=O)S/C(=C\c2cccnc2)C1=O,i,i,i,i,i,i
O=C(CSc1ccc(Cl)cc1)Nc1cccc(-c2nc3ncccc3o2)c1,i,i,18µM,?,?,15µM
Fc1ccc(Nc2nc(Nc3ccc(F)cc3)nc(N3CCOCC3)n2)cc1,nt,nt,?,i,?,i
COc1cc(C=NNC(=S)Nc2ccc(S(=O)(=O)N3CCCCC3)cc2)cc(OC)c1OC,i,i,8.2µM,i,16µM,i
Cc1nc2cncnc2n(Cc2ccccc2)c1=O,nt,nt,i,nt,i,nt
CCOc1cc(/C=C/C(=O)NCCc2ccc(S(N)(=O)=O)cc2)ccc1OCC(C)C,i,i,8.2µM,i,13µM,i
COc1cc(CN2CCN(C(O)(c3ccccc3)c3ccccc3)CC2)cc(OC)c1OC,i,i,14.6µM,i,?,i
Cc1cccc(C)c1NC(=O)C1(C)CSCC(=O)N1CCCn1ccnc1 (configuration not stated),i,i,i,i,i,i
Cc1cc(NC(=O)COC(=O)C2CC(=O)N(c3ccc(Cl)cc3)C2)no1 (configuration not stated),i,i,i,i,i,i
O=C(Nc1ccc(-c2noc(-c3cccs3)n2)cc1)c1cccnc1,i,?,29.1µM,i,?,?
CCCCCCC(=O)Nc1nc(C)c(-c2csc(Nc3cc(OC)ccc3OC)n2)s1,i,i,18µM,i,?,i
O=C(NCCSCc1ccccc1)C1CCN(S(=O)(=O)Cc2ccccc2)CC1,nt,nt,i,i,i,?
O=C1Nc2ccc(Br)cc2C1Cc1ccccc1F (configuration not stated),i,i,i,i,i,i
CC(=O)Nc1cccc(-c2ccnc3c2CC(C)(C(=O)NCc2ccncc2)O3)c1 (configuration not stated),i,i,18.4µM,?,20.6µM,i
Cc1ccc(-c2cc3nc(C)cc(NCc4ccco4)n3n2)cc1,?,i,i,i,i,15µM
Cc1[nH]c(C(=O)N/N=C/c2ccc(C(=O)O)cc2)c(C)c1C(=O)N/N=C/c1ccc(C(=O)O)cc1,i,i,i,i,i,i
COc1ccc(S(=O)(=O)NN(C)C(=O)c2nn(-c3ccccc3)ccc2=O)cc1,i,i,i,i,i,i
CC(C)NC(=O)CCn1c(=S)oc2ccccc21,i,i,i,i,i,i
CCCCNc1cc(N2CCN(C3CCCCC3)CC2)c2noc3c2c1C(=O)c1ccccc1-3,nt,nt,5.17µM,i,5.17µM,i
Cc1cccc(-n2c(C)cc(C(=O)C(=O)Nc3nncs3)c2C)c1,nt,nt,i,i,i,?
CCOC(=O)CCc1c(C)nc2c(c(C)nn2-c2ccc(C)cc2)c1C,i,i,i,i,i,i
CCN1C(=O)/C(=C/c2cccs2)SC1=Nc1ccc(OC)cc1,i,i,4.1µM,i,7.3µM,i
CN(C)CCCNc1nc(-c2ccccc2)nc2ccccc12,i,?,i,i,i,i
CCn1cc([N+](=O)[O-])c(C(=O)N2N=C(c3cccc4ccccc34)CC2c2ccccc2O)n1 (configuration not stated),?,17.8µM,12.6µM,i,?,i
O=C1CCC(C(=O)N2CCCC(C(=O)c3ccc4c5c(cccc35)CC4)C2)=NN1 (configuration not stated),i,?,?,14.6µM,?,i
Cc1ccc(CNC(=O)C2CC(c3ccc([N+](=O)[O-])cc3)=NO2)cc1 (configuration not stated),i,i,i,i,i,i
Cc1ccc(Cn2c(Cc3ccccc3)nc3ccccc32)cc1,i,i,16.4µM,i,18.4µM!,?
